According to PubChem BioAssay:
Calls of active or inactive are those of the source.

Key:
[1] = small molecules captured by biotinylated probe aFSTL3 – biochemical, small-molecule microarray, fluorescence 635/667, stem cell growth factor project, primary screen (AID 1064); settings: higher = more signal;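 note: measures binding of the biotinylated anti-FSTL3 antibody to printed compounds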
[2] = binders from COS7 lysate, DM2A8 probe, primary screen, torsin A project, cell lysate, small-molecule microarray, fluorescence 635/667 (AID 1065); settings: higher = more signal, COS7 lysate expressing mutant human TOR1A
[3] = small molecules captured by biotinylated probe aFGF2 – biochemical, small-molecule microarray, fluorescence 635/667, stem cell growth factor project, primary screen (AID 1067); settings: higher = more signal;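 note: measures binding of biotinylated aFGF2 protein to printed compounds on slides; z-score merges feature fluorescence and signal-to-noise across triplicate slides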
[4] = small molecules captured by biotinylated probe aFGF10 – biochemical, small-molecule microarray, fluorescence 635/667, stem cell growth factor project, primary screen (AID 1071); settings: higher = more signal;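 note: score merges 667 nm spot intensity and signal to noise from triplicate slides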
[5] = biological target: Neurogenic locus notch homolog protein 2 (Homo sapiens) (UniProt Q04721); assay: small molecules binding Notch2 protein – biochemical, small-molecule microarray, 635 nm fluorescence, stem cell growth factors, primary screen (AID 1073); settings: higher = more signal
[6] = biological target: Pro-neuregulin-1, membrane-bound isoform (Homo sapiens) (UniProt Q02297); assay: small molecules binding neuregulin-1 protein – biochemical, small-molecule microarray, fluorescence 635/667, psychiatric disease protein project, primary screen (AID 1075); settings: NRG1 binding, 635 nm fluorescence, higher = more signal;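 note: score combines 667 nm spot fluorescence with signal to noise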
[7] = tested on: Neuregulin-1 EGF-like domain; assay: small molecules binding NRG1 EGF domain – biochemical, small-molecule microarray, 635 nm fluorescence, primary screen (AID 1081); settings: higher = more signal;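 note: binding of the protein to compounds printed on small-molecule microarray slides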
[8] = FRG1 expression reporter modulators in myotubes – cell-based, C2C12 myotubes, firefly/Renilla luciferase, luminescence, FRG1 inhibition for FSHD, primary screen (AID 1084); settings: FRG1 promoter luciferase, higher = more signal, called active from +8 up or from −8 down
[9] = small molecules captured by biotinylated probe aFST – biochemical, small-molecule microarray, fluorescence 635/667, stem cell growth factor project, primary screen (AID 1086); settings: higher = more signal;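 note: score merges 667 nm fluorescence with signal-to-noise of each printed compound spot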
[10] = binders of probe aHhip on microarray, primary screen, stem cell growth factor project, biochemical, small-molecule microarray, fluorescence 635/667 (AID 1087); settings: higher = more signal;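 note: score merges spot fluorescence at 667nm with spot signal to noise ratio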
[11] = tested on: PRMT1 (protein arginine N-methyltransferase 1); assay: small molecules binding arginine methyltransferase PRMT1 – biochemical, small-molecule microarray, 635 nm fluorescence, primary screen (AID 1088); settings: higher = more signal;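 note: binding of Prmt1 protein to compounds spotted on small-molecule microarray slides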
[12] = growth effects on S. cerevisiae YJM789 – YJM789 clinical isolate, OD600, 24 h, basal, primary screen (AID 1089); settings: higher = more signal, called active from +8 up or from −8 down;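 note: growth of clinical yeast isolate S. cerevisiae YJM 789 seeded 1000 cells per well; test concentration not given here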
[13] = S. pombe growth modifiers, basal conditions – strain 972, OD600, 24 h, no modulator, primary screen (AID 1090);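 note: basal condition with compound alone and no growth modifier present; test concentration not given here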; settings: S. pombe 972 growth, higher = more signal, called active from +8 up or from −8 down
[14] = budding yeast growth modifiers under rapamycin – strain BY4716, OD600, 96 h, primary screen (AID 1091); note: test concentration not given here; settings: S. cerevisiae BY4716 + rapamycin, higher = more signal, called active from +8 up or from −8 down
[15] = biological target: Torsin-1A-interacting protein 2 (Homo sapiens) (UniProt Q8NFQ8); assay: small molecules binding lysate-expressed LULL1 – cell lysate, human LULL1 lysate, 635/667 nm fluorescence, primary screen (AID 1092); settings: small-molecule microarray, hLULL1 lysate binding, 635 nm fluorescence; higher = more signal;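 note: probe is lysate of COS7 cells overexpressing human LULL1; score merges per-feature 667 nm fluorescence with signal-to-noise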
[16] = optical density change of DRC41 E. coli – strain DRC41, OD650, 24 h, E. coli filamentation project, primary screen (AID 1093);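 note: MC1000 strain lacking acrAB efflux and sulA so SOS filamentation is blocked; test concentration not given here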; settings: E. coli DRC41 growth, higher = more signal, called active from +8 up or from −8 down
[17] = probe aLefty2 binding to arrayed compounds – biochemical, biotinylated probe, 635/667 nm fluorescence, primary screen (AID 1094); settings: small-molecule microarray, higher = more signal;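 note: score merges spot fluorescence near 667 nm with spot signal-to-noise ratio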
[18] = tested on: Noggin (protein binding on small-molecule microarray); assay: small molecules binding Noggin protein – biochemical, 635/667 nm fluorescence, primary screen (AID 1095); settings: 635 nm fluorescence, higher = more signal;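 note: score merges 667 nm feature fluorescence with signal to noise over triplicate slides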
[19] = biological target: Neurogenic locus notch homolog protein 3 (Homo sapiens) (UniProt Q9UM47); assay: small molecules binding NOTCH3 protein – biochemical, 635/667 nm fluorescence, primary screen (AID 1096); settings: small-molecule microarray, 635 nm fluorescence, higher = more signal
[20] = probe aEGFR binding to arrayed compounds – biochemical, biotinylated probe, 635/667 nm fluorescence, primary screen (AID 1097); settings: small-molecule microarray, higher = more signal;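 note: probe is a biotinylated anti-EGFR antibody binding compounds printed on slides; score combines fluorescence near 667 nm and signal to noise of each spot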

Sequence of Pro-neuregulin-1, membrane-bound isoform (Homo sapiens) (Q02297 whole entry, looked up, the tested form may be a part, canonical isoform): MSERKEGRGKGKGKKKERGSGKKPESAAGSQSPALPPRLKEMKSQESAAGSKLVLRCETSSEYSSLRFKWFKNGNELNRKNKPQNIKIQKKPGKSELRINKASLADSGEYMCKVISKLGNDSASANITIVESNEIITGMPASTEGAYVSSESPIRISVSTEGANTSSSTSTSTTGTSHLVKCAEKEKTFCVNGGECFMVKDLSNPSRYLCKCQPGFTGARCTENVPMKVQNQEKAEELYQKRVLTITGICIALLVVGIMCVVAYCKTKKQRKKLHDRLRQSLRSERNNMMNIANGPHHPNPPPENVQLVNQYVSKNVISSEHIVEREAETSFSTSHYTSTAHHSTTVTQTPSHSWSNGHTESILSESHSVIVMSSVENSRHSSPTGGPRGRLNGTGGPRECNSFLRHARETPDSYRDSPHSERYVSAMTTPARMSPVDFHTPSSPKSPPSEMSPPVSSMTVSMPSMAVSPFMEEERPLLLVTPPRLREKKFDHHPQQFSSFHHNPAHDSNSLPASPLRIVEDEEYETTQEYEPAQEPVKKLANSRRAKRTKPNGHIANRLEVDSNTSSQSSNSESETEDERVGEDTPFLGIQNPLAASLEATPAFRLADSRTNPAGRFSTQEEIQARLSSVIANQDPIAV
Sequence of Neurogenic locus notch homolog protein 3 (Homo sapiens) (Q9UM47 whole entry, looked up): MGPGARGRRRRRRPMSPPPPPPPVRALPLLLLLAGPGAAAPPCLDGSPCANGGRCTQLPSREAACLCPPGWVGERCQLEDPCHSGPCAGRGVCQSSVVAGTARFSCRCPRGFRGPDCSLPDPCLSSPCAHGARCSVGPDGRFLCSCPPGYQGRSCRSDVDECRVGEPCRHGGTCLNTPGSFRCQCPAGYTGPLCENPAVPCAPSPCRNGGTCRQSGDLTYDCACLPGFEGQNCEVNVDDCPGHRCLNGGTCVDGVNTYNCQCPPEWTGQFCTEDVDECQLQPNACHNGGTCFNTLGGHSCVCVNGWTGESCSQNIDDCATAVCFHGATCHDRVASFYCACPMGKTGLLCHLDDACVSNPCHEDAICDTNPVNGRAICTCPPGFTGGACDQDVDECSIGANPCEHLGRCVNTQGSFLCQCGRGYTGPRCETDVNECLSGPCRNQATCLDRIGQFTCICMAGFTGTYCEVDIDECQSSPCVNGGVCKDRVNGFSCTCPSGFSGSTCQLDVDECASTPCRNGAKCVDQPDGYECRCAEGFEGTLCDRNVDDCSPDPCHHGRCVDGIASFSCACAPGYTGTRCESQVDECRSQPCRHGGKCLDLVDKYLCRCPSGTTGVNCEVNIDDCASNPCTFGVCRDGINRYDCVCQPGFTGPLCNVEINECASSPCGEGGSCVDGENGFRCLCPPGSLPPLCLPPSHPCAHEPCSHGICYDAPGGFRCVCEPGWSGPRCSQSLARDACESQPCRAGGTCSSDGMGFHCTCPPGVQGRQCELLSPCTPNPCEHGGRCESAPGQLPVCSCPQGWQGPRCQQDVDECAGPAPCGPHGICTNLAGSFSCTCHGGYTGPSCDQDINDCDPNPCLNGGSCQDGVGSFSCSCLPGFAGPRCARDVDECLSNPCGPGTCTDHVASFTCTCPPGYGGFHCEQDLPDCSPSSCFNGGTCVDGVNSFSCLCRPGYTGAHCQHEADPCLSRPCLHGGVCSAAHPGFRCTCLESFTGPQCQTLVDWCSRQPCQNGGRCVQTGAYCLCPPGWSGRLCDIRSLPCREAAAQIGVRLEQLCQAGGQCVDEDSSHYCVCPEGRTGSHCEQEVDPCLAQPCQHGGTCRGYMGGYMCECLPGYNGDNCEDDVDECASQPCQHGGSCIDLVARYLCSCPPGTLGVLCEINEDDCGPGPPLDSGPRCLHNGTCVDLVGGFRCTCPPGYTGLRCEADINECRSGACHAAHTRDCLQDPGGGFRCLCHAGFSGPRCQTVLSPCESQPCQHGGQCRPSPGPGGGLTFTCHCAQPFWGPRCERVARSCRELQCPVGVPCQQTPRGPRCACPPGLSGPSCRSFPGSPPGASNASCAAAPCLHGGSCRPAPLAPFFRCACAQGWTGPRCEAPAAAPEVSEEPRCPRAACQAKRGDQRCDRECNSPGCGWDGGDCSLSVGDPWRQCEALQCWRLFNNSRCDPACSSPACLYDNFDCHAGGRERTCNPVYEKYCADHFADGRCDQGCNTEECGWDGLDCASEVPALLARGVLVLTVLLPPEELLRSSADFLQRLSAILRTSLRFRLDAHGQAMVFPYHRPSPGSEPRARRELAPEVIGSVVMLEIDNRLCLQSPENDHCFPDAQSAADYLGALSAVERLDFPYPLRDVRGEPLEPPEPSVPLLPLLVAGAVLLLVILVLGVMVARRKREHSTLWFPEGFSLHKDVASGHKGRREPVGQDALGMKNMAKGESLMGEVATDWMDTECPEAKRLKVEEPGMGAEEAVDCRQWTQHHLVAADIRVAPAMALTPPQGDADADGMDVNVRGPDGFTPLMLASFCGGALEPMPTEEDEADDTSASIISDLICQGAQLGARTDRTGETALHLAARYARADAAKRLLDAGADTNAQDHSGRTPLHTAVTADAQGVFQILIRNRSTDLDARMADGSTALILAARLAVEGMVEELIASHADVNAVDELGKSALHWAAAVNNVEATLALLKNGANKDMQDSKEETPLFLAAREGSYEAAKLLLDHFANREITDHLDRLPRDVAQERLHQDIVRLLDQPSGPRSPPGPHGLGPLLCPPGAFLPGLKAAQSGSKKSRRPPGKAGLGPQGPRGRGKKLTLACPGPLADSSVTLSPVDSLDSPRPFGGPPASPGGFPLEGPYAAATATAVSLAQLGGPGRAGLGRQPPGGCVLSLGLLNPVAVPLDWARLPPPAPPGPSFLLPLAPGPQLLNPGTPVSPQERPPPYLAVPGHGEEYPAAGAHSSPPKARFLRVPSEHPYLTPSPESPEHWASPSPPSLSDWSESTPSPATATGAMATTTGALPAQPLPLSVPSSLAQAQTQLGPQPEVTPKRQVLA
Sequence of Torsin-1A-interacting protein 2 (Homo sapiens) (Q8NFQ8 whole entry, looked up): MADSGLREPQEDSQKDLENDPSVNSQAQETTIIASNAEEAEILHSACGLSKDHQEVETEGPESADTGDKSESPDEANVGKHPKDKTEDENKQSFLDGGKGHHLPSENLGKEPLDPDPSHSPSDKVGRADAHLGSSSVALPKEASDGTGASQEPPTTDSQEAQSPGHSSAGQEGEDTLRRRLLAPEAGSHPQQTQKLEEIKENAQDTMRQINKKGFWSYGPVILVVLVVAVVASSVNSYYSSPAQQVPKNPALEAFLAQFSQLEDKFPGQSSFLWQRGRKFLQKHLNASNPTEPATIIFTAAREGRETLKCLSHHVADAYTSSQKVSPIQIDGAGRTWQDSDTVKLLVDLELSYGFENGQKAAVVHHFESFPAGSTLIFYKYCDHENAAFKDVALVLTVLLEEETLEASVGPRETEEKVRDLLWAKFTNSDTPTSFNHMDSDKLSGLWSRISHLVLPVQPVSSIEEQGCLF

SMILES	composite z-score [1]	composite z-score [2]	composite z-score [3]	composite z-score [4]	composite z-score [5]	composite z-score [6]	composite z-score [7]	z-score [8]	composite z-score [9]	composite z-score [10]	composite z-score [11]	z-score [12]	z-score [13]	z-score [14]	composite z-score [15]	z-score [16]	composite z-score [17]	composite z-score [18]	composite z-score [19]	composite z-score [20]
COCC(=C=CC[C@H](O)c1ccc(OCCO)cc1)C[C@H](O)COCc1ccccc1	-0.41	0.0477	-0.0762	0.477	0.189	0.586	1.03	0.723 (inactive)	0.163	0.0505	1.51	-1.49 (inactive)	-1.44 (inactive)	-0.885 (inactive)	1.64	0.825 (inactive)	-0.298	1.4	0.573	-0.02
Cc1c(NC(=O)/C(C#N)=C/C=C/c2ccc(N(C)C)cc2)c(=O)n(-c2ccccc2)n1C	-0.266	0.297	0.29	0.82	1.18	1.49	1.17	3.7 (inactive)	0.512	0.409	1.55	-0.0755 (inactive)	-0.544 (inactive)	-0.299 (inactive)	2.6	0.482 (inactive)	0.647	0.586	0.739	0.118
COC(=O)[C@@]1(Cc2ccc(OC)cc2)[C@H]2c3cc(C(=O)N(C)C)n(Cc4ccccc4)c3C[C@H]2CN1C(=O)c1ccccc1	0.342	0.0293	-0.0066	0.0679	0.571	1.11	0.828	-1.53 (inactive)	1.06	-0.0597	-0.0018	0.0364 (inactive)	-0.55 (inactive)	-1.42 (inactive)	1.84	-0.869 (inactive)	0.0241	0.337	0.0263	-0.254
C=C(CCCC)/C(=C/C[C@@H](OC(=O)c1ccncc1)c1cccc(OCCO)c1)c1cnc2ccccc2c1	0.186	0.935	0.049	1.03	1.3	0.972	1.13	2.51 (inactive)	0.0095	0.443	1.57	-2.12 (inactive)	-1.98 (inactive)	1.53 (inactive)	1.52	0.657 (inactive)	0.0113	1.55	1.06	0.0617
CON(C)C(=O)C=C1C[C@@H](c2cccc(Cl)c2)O[C@@H](c2cccc(Cl)c2)O1	-0.0715	1.03	0.0168	-0.0102	-0.0986	1	0.524	-1.83 (inactive)	-0.0994	-0.0645	0.945	0.37 (inactive)	-0.873 (inactive)	6.28 (inactive)	0.989	-0.168 (inactive)	-0.0309	0.407	0.121	-0.0769
Cc1ccc(C(C)CC(O)C2C=CC3C(=O)N(c4ccccc4)C(=O)C3N2Nc2ccc(C(C)C)cc2)o1 (stereo not given)	1.15	1.05	0.102	0.712	1.58	1.93	0.765	0.543 (inactive)	0.992	-0.0772	0.843	0.379 (inactive)	0.0145 (inactive)	0.842 (inactive)	1.28	-1.36 (inactive)	0.295	-0.641	1.04	0.14
CC(C)(C)OC(=O)CC[C@]1(C(=O)N2CCOCC2)N=C(c2ccc(OCCCO)cc2)O[C@H]1c1ccccc1	-0.209	0.177	-0.0601	0.724	0.819	0.526	0.548	-2.64 (inactive)	0.534	0.0695	0.587	0.0164 (inactive)	-0.988 (inactive)	-0.439 (inactive)	2.52	0.961 (inactive)	0.0038	1.26	0.348	-0.0656
CN(C)CCCCNC(=O)[C@H]1C[C@H]2C(=O)N[C@@H](CCCCN(C)C)C(=O)N2[C@H]1c1cccc(OCCO)c1	-0.852	1.25	0.0025	1.02	0.591	0.839	1.32	-0.275 (inactive)	0.402	-0.381	1.53	0.328 (inactive)	1.22 (inactive)	-0.378 (inactive)	2.74	-0.0359 (inactive)	-0.0474	1.38	0.993	-0.219
[N-]=[N+]=NCc1ccccc1[C@H]1OC(c2ccc(OCCCO)cc2)=N[C@@]1(CCS(=O)(=O)c1ccccc1)C(N)=O	0.573	1.33	0.145	0.763	1.65	2.03	1.36	4.66 (inactive)	0.805	-0.0645	1.47	0.0249 (inactive)	-0.131 (inactive)	-0.595 (inactive)	3.36	-0.199 (inactive)	0.074	0.086	0.861	0.0929
